SARS 3CLpro inh = SARS-CoV 3CLpro protease inhibition | inhibition, % at 6 µM | P0C6X7 | 0.14% of 290,000 active | recombinant SARS-CoV 3CLpro, quenched FRET peptide cleavage; in the data active means inhibition above about 12%
PrPC surface inh = reduces human prion protein on the cell surface. inhibition, % at 13.8 µM. P04156. 0.43% of 370,000 active. AID 720596. cell surface PrPC, TR-FRET read-out; in the data active means inhibition above about 24%; further: 0% = median of the test wells and 100% = reference compound wells
ugtP null kill = growth inhibition of S. aureus ugtP deletion strain. S. aureus RN4220 ugtP deletion, OD600 growth, 16 h. growth inhibition, % (concentration not given with the values). 0.54% of 330,000 active; in the data active means growth inhibition above about 68%;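 further: plate controls were untreated wells for no effect and antibiotic for full effect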
DUSP3 inh = DUSP3 (human) phosphatase inhibition. recombinant VHR phosphatase, pNPP absorbance. 0.52% of 290,000 active. P51452. inhibition, % at 13.3 µM. AID 1654; in the data active means inhibition above about 50%
Target sequence (P51452 whole entry, looked up): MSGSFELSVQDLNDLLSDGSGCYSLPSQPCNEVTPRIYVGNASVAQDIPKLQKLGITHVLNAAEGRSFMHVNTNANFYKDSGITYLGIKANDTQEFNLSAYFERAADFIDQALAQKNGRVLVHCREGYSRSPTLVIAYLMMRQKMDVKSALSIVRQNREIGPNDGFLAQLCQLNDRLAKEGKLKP
BJeLR lethal = kills HRASV12-expressing BJeLR cells; 0.17% of 300,000 active; inhibition, % (no concentration beside the values); BJeLR (HRASV12) viability, CellTiter-Glo ATP luminescence, 48 h; in the data active means inhibition above about 50%
Sa RN4220 lethal = kills Staphylococcus aureus RN4220. S. aureus RN4220 growth, OD600, 16 h. inhibition, % (test concentration not listed). 0.33% of 330,000 active. AID 1259311; in the data active means inhibition above about 85%;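 further: plate controls were untreated cells for no effect and reference antibiotic for full effect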
An asterisk follows results filed as active. An excerpt weighted towards active compounds, which were near 1.4% of everything screened.

CCCCn1c(NCc2cc(C)ccc2O)nc2ccccc21 was read as PrPC surface inh 5.
Screening O=C(Nc1ccccc1)c1ccccc1O returned SARS 3CLpro inh -1, PrPC surface inh 0, ugtP null kill -1, DUSP3 inh 5, BJeLR lethal 9 and Sa RN4220 lethal 4.
For O=C(CCl)N1c2ccccc2OCC1c1ccccc1 (centres undefined) the results were SARS 3CLpro inh 6, PrPC surface inh 9, ugtP null kill 95*, DUSP3 inh 23, BJeLR lethal 2 and Sa RN4220 lethal 40.
[O-][N+](=Cc1ccccc1)c1ccc(Br)cc1 was read as ugtP null kill 8 and Sa RN4220 lethal -4.
O=c1ccc2ccc(OC3OC(CO)C(O)C(O)C3O)c(O)c2o1 (centres undefined) was read as ugtP null kill -1 and Sa RN4220 lethal 2.
`O=C(CN1CCN(c2ccc(O)cc2)CC1)Nc1cc(S(=O)(=O)N2CCCCC2)ccc1Cl` gave SARS 3CLpro inh 2, PrPC surface inh 12, ugtP null kill -1, DUSP3 inh 56*, BJeLR lethal -6 and Sa RN4220 lethal 0.
For CCN1CCc2c(C#N)c(NCc3ccccc3)nc(N(CC)CC)c2C1 the results were SARS 3CLpro inh -3, PrPC surface inh -9, ugtP null kill -2, DUSP3 inh 56*, BJeLR lethal 3 and Sa RN4220 lethal 6.
For CC[C@@H](C)[C@@H]1CN([C@@H](CN2CCC[C@H]2CN2C(N)=NC[C@H]2C(C)C)C(C)C)C(=N)N1CCc1ccc(Cl)c(Cl)c1 the results were ugtP null kill 101* and Sa RN4220 lethal 101*.
C=C1[C@@H](C)C2[C@H](Cc3ccccc3)NC(=O)[C@]23OC(=O)CC[C@H](O)CCC[C@H](C)C/C=C/[C@H]3[C@@H]1O (some centres undefined) was read as DUSP3 inh -13 and BJeLR lethal 44.
Cc1ccc(-c2nn(CC(=O)NCc3cc(-c4nn(C)c(=O)c5ccccc45)ccc3C)c(=O)c3ccccc23)cc1 was read as SARS 3CLpro inh 2, PrPC surface inh 0, ugtP null kill -6, DUSP3 inh 2, BJeLR lethal 125* and Sa RN4220 lethal 1.
Screening CC(=Cc1ccccc1)C(=O)NCCc1ccccc1 returned ugtP null kill 12 and Sa RN4220 lethal -1.
COc1ccc2c(c1)CCc1c(C(=O)N(C)c3ccccc3)noc1-2 was read as SARS 3CLpro inh -3, PrPC surface inh 0, ugtP null kill 8, DUSP3 inh 54*, BJeLR lethal 3 and Sa RN4220 lethal 6.
For C#CCOCCOCCOCCNc1nc(N2CCOCC2)nc(N2CCN(C(=O)C(CCCCN)n3cc(C(N)C(C)CC)nn3)CC2)n1 (centres undefined) the results were ugtP null kill 1 and Sa RN4220 lethal 6.
Screening S=C(Nc1ccc(Cl)cc1)c1nc2ccccc2s1 returned SARS 3CLpro inh 5, PrPC surface inh 4, ugtP null kill -5, DUSP3 inh 3, BJeLR lethal 10 and Sa RN4220 lethal -7.
CCn1cc(C(=O)O)c(=O)c2cnc(N3CCN(C(=S)NC(=O)c4ccc(OC)cc4)CC3)nc21 was read as SARS 3CLpro inh 0, PrPC surface inh 7, ugtP null kill 86*, DUSP3 inh -29, BJeLR lethal 3 and Sa RN4220 lethal 46.
Cc1ccc(Oc2ccc(NC(=O)CSc3n[nH]c(N)n3)cc2)cc1 was read as SARS 3CLpro inh -2, PrPC surface inh 4, ugtP null kill 91*, DUSP3 inh 8, BJeLR lethal -12 and Sa RN4220 lethal 1.
For CN(C)c1ccc(C=C(C(=O)c2ccc(Cl)cc2Cl)n2cncn2)cc1 the results were ugtP null kill -5 and Sa RN4220 lethal 8.
Screening CC(C)Cn1c(=O)c(C(=O)NN=Cc2cccc(F)c2)c(O)c2ccccc21 returned ugtP null kill 99* and Sa RN4220 lethal 100*.
For COc1ccc(C(=O)NC(=S)Nc2ccc(CN3CCOCC3)cc2)cc1Cl the results were SARS 3CLpro inh -4, PrPC surface inh 12, ugtP null kill 86*, DUSP3 inh -3, BJeLR lethal 6 and Sa RN4220 lethal 8.
For O=C(O)CC(Cc1ccc(Cl)cc1)C(=O)Nc1ccc([N+](=O)[O-])cc1 (centres undefined) the results were SARS 3CLpro inh 3, PrPC surface inh -6, ugtP null kill 11, DUSP3 inh -5, BJeLR lethal -4 and Sa RN4220 lethal 5.
`CN1CCN(C=C2SC(=S)NC2=O)CC1` gave ugtP null kill 0 and Sa RN4220 lethal 2.
Screening CCOc1ccc(/C=C/C(=O)c2cc(Br)ccc(=O)c2O)cc1 returned SARS 3CLpro inh 1, PrPC surface inh -13, ugtP null kill 90*, DUSP3 inh 15 and Sa RN4220 lethal 84.
COc1ccc(C(=O)N=C2SC3CS(=O)(=O)CC3N2c2ccccc2)cc1OC (centres undefined) was read as SARS 3CLpro inh -6, PrPC surface inh -7, ugtP null kill 0, DUSP3 inh 52*, BJeLR lethal 0 and Sa RN4220 lethal 0.
`COc1ccccc1N1CCN(C2CCCN(C(=O)C3=NN(C)C(=O)CC3)C2)CC1` (centres undefined) gave SARS 3CLpro inh -1, PrPC surface inh -5, ugtP null kill 5, DUSP3 inh 52*, BJeLR lethal -3 and Sa RN4220 lethal 2.
COc1ccccc1-[n+]1c(C)cc(/C=C2\Sc3ccccc3N2C)cc1C was read as SARS 3CLpro inh 2, PrPC surface inh 17, ugtP null kill 100*, DUSP3 inh 11, BJeLR lethal 73* and Sa RN4220 lethal 100*.
Screening CC(C)CCn1c(=O)c(C(=O)N/N=C/c2cccc(F)c2)c(O)c2ccccc21 returned SARS 3CLpro inh -3, PrPC surface inh -3, DUSP3 inh -4 and BJeLR lethal -4.
CC1COC(=O)CCCCC=CCC(CC(=O)N(CCO)Cc2ccccc2)C(=O)N1 (centres undefined) was read as ugtP null kill -3 and Sa RN4220 lethal 1.
`NC(=NOC(=O)CCCN1C(=O)c2ccccc2C1=O)c1ccccn1` gave ugtP null kill -4 and Sa RN4220 lethal 3.
Screening CC#CCN1c2ccccc2[C@]23CC(C(=O)OC)N(C(=O)NC(C)(C)C)C2=NC(C(=O)OC)=C(C(=O)OC)C13 (some centres undefined) returned ugtP null kill -5 and Sa RN4220 lethal -9.
O=C(N=C1SC2CS(=O)(=O)CC2N1c1ccccc1)c1cccc([N+](=O)[O-])c1 (centres undefined) was read as PrPC surface inh -4, ugtP null kill 3 and Sa RN4220 lethal 3.
For COc1ccc(N(CC(=O)Nc2cccc(F)c2)S(=O)(=O)c2c(C)[nH]c(=O)[nH]c2=O)cc1 the results were SARS 3CLpro inh -1, PrPC surface inh 0, ugtP null kill 0, DUSP3 inh 56*, BJeLR lethal 3 and Sa RN4220 lethal 0.
`COc1ccc(N2C(=O)N3C(c4ccc(Cl)cc4)C4C(=O)N(C5CCCCC5)C(=O)C4[C@]3(C)C2=O)cc1` (some centres undefined) gave ugtP null kill -2 and Sa RN4220 lethal 3.
For CN(C)c1ccc(NC(=O)C=Cc2c(Cl)cccc2Cl)cc1 the results were ugtP null kill -11 and Sa RN4220 lethal 8.

Compound activity from PubChem BioAssay.
